These results are taken from PubChem BioAssay.

Active and inactive are the calls of the source.

A short description of assay [1]: A549 cell viability effects, profiling panel, calcein-AM fluorescence, 48 h, basal (AID 1162). The following applies: higher = more signal.
The nature of assay [2]: adipocyte viability effects, profiling panel, cell-based, 3T3-L1 adipocytes, calcein-AM fluorescence, 48 h, basal (AID 1163). The following applies: 3T3-L1 adipocytes viability, higher = more signal.
A short description of assay [3]: HepG2 cell viability effects, profiling panel, calcein-AM fluorescence, 48 h, basal (AID 1164). As to conditions: higher = more signal.
Assay [4] is described as follows: MM1S cell viability effects, profiling panel, calcein-AM fluorescence, 48 h, basal (AID 1165).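 Further: viability of MM1S multiple myeloma cells under basal unstimulated conditions.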 As to conditions: higher = more signal.
A short description of assay [5]: basal RPMI8226 viability, no added stimulus, profiling panel, cell-based, calcein-AM fluorescence, 48 h, PK04 Diversity Set (AID 1166).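 Further: cells grown under basal conditions without added stimulus.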 As to conditions: RPMI8226 myeloma viability, higher = more signal.
Assay [6] is described as follows: basal HepG2 mitochondrial membrane potential changes, profiling panel, cell-based, JC-1 fluorescence, 24 h, 100 nL compound (AID 1167). The following applies: higher = more signal.
The nature of assay [7]: basal 3T3-L1 adipocyte mitochondrial potential changes, profiling panel, cell-based, JC-1 fluorescence, 3T3-L1 adipocytes, 24 h, 100 nL compound (AID 1168). As to conditions: JC-1 mitochondrial fluorescence, higher = more signal, called active from +8 up or from −8 down.
Assay [8] in a line: basal RPMI8226 mitochondrial membrane potential changes, profiling panel, cell-based, JC-1 fluorescence, 24 h, 100 nL compound (AID 1169). The following applies: RPMI8226 myeloma, JC-1 mitochondrial potential fluorescence, higher = more signal.
The nature of assay [9]: basal MM1S mitochondrial membrane potential changes, profiling panel, cell-based, JC-1 fluorescence, 24 h, 100 nL compound (AID 1170). The following applies: higher = more signal.
Assay [10] is described as follows: A549 lung cancer cell viability effects, profiling panel, resazurin fluorescence, 24 h, PK04 Diversity Set (AID 1171). As to conditions: higher = more signal, called active from +8 up or from −8 down. On the technique in general: Resazurin is reduced to fluorescent resorufin, in cell work by metabolically active cells.
Further: test concentration not given here.

Take `[N-]=[N+]=Nc1ccccc1C[C@]1(C(=O)NCc2ccccc2)N=C(c2ccc(OCCCO)cc2)O[C@H]1c1ccccc1N=[N+]=[N-]`: the z-score was -1.33 in assay [1]; 0.0309 in assay [2]; -1.2 in assay [3]; -2.94 in [4]; -3.55 in assay [5]; 1.58 in [6]. Besides, the z-score was 0.00967 (inactive) in assay [7], -1.18 in assay [8], -2.49 in [9] and -1.6 (inactive) in assay [10].
On to `CCOC(=O)C1=CC[C@@H](c2ccc(C(F)(F)F)cc2)N(S(=O)(=O)c2ccc(C)cc2)[C@H]1c1ccccc1`, for which the z-score is -0.664 in assay [1]; -1.01 in assay [2]; 0.0691 in assay [3]; -2.36 in assay [4]; -1.95 in [5]; -1.59 in assay [6]. Also, the z-score was 0.154 (inactive) in assay [7], -1.11 in assay [8], -3.18 in [9] and 0.138 (inactive) in assay [10].
Turning to `CC(C)NC(=O)[C@@]1(Cc2ccccc2I)c2ccccc2C(=O)N(Cc2ccccc2Cl)[C@H]1c1ccc(CO)cc1`, the z-score in assay [1] was -0.271; in [2] it was 0.0063; in assay [3], 0.768; in assay [4], -1.59; in assay [5], -2.03; in [6], -0.274. Moreover, the z-score in assay [7] was 0.131 (inactive); in assay [8] it was 0.0101; in assay [9] it was -0.756; in assay [10] it was 0.0211 (inactive).
Consider `COCCOC(=O)N1C(=O)[C@@]2(c3cc(C#CC4(O)CCCCCC4)ccc31)[C@H](c1ccccc1OCCO)N1[C@H](c3ccccc3)[C@H](c3ccccc3)OC(=O)[C@H]1[C@@H]2C(=O)N1CCc2cc(OC)c(OC)cc2C1`, for which the z-score is -0.329 in assay [1]; 0.346 in assay [2]; -0.011 in assay [3]; -0.889 in [4]; -1.76 in assay [5]; -0.0229 in [6]. The z-score in assay [7] was 0.0348 (inactive); in assay [8], -0.686; in assay [9], -1.14; in [10] it was 0.512 (inactive).
As to `C#CCNCc1ccccc1`, the z-score is -0.29 in assay [1]; -0.0255 in assay [2]; 0.331 in assay [3]; 0.612 in assay [4]; -0.523 in assay [5]; -0.221 in assay [6]. Moreover, the z-score is -0.815 (inactive) in [7], -0.804 in assay [8], -0.00594 in assay [9] and 0.0196 (inactive) in assay [10].
With `C=CCN1C(=O)[C@]2(O[C@H](CCO)[C@@H]([Si](C)(C)c3ccc(OC)cc3)[C@@H]2C)c2cc(N(C=O)c3ccccc3)ccc21`, the z-score in [1] was -3.81; in [2] it was 0.532; in [3], -4.8; in [4], -3.05; in assay [5], -4.39; in assay [6] it was -1.98. In addition, the z-score in assay [7] is -0.422 (inactive); in assay [8], -0.993; in assay [9], -2.23; in assay [10] it was -5.28 (inactive).
With `O=C(NCCN1CCOCC1)[C@@H]1c2ccccc2C(=O)N(Cc2cc(C(F)(F)F)cc(C(F)(F)F)c2)[C@H]1c1ccc(CO)cc1`, the z-score in assay [1] is 1.79; in assay [2], -0.587; in assay [3], 1.82; in [4] it was 0.266; in assay [5], -0.0119; in [6] it was 2.85. Also, the z-score in assay [7] is 0.252 (inactive); in assay [8], -0.021; in assay [9], -0.227; in assay [10] it was 0.0288 (inactive).
Consider `C=CCNC(=O)[C@@H]1[C@H]2C(=O)O[C@H](c3ccccc3)[C@H](c3ccccc3)N2[C@H](c2ccc(OCCO)cc2)[C@@]12C(=O)N(C(=O)OCCOC)c1ccc(C#CCNC(N)=O)cc12`, for which the z-score in assay [1] was -0.0901; in assay [2] it was 0.488; in assay [3], 0.219; in [4], 0.911; in assay [5], -1.6; in assay [6], -0.734. Also, the z-score was 0.648 (inactive) in assay [7], -0.888 in assay [8], 0.679 in assay [9] and -0.271 (inactive) in assay [10].
Regarding `Cc1ccc(/C=C/C=O)cc1`, the z-score is 0.572 in [1]; -0.106 in assay [2]; 0.935 in assay [3]; 0.858 in assay [4]; 0.532 in [5]; 1.34 in [6]. The z-score in assay [7] is -0.111 (inactive); in assay [8] it was -0.758; in assay [9], 0.427; in assay [10], -0.64 (inactive).
Turning to `COc1ccc(C(O)C2C=CC3C(=O)N(C)C(=O)C3N2NC(=O)OC(C)(C)C)c2ccccc12` (stereo not given), the z-score in assay [1] is -0.844; in [2], -0.769; in [3], -1.99; in [4] it was 0.18; in assay [5], -0.463; in assay [6], -2.62. Also, the z-score in assay [7] was 0.549 (inactive); in assay [8], 0.674; in [9], 0.932; in assay [10] it was 1.94 (inactive).
As for `Cc1ccc(C2C3C(=O)CC4C(=O)N(c5ccccc5)C(=O)C4C3CN2S(=O)(=O)c2ccc(C)cc2)cc1` (stereo not given), the z-score was -0.105 in [1]; -0.172 in [2]; 0.261 in assay [3]; 0.948 in assay [4]; 0.563 in assay [5]; 0.371 in assay [6]. Besides, the z-score is 0.134 (inactive) in assay [7], 0.515 in assay [8], -0.878 in assay [9] and -0.821 (inactive) in assay [10].
For `COC(=O)[C@@]1(Cc2ccccc2)[C@H]2c3cc(C(=O)N(C)C)n(CCc4c[nH]c5ccc(O)cc45)c3C[C@H]2CN1C(=O)c1ccccc1`, the z-score was -0.206 in [1]; 0.389 in [2]; 1.22 in assay [3]; -0.988 in assay [4]; -0.235 in assay [5]; -1.3 in [6]. In addition, the z-score is -0.215 (inactive) in assay [7], -0.532 in assay [8], -1.57 in [9] and 0.349 (inactive) in assay [10].
`[N-]=[N+]=Nc1ccccc1C[C@]1(C(=O)N2CCCCC2)COC(c2ccc(OCCCO)cc2)=N1`: the z-score was -0.611 in assay [1]; 0.761 in assay [2]; -0.328 in assay [3]; -3.52 in [4]; -4.33 in assay [5]; -0.676 in [6]. Moreover, the z-score is 0.00722 (inactive) in assay [7], -1.3 in assay [8], -2.03 in assay [9] and 1.85 (inactive) in assay [10].
Consider `CC(=O)NCCCC[C@@H]1NC(=O)[C@H]2C[C@@H](C(=O)NCCCCCNC(=O)CS)[C@@H](c3ccc(O)cc3)N2C1=O`, for which the z-score in [1] was 0.489; in [2] it was 0.102; in assay [3] it was 0.0041; in [4] it was -1.41; in assay [5] it was 0.102; in assay [6], 0.231. Besides, the z-score in [7] is -0.729 (inactive); in assay [8], 0.698; in assay [9] it was 0.612; in [10] it was -0.187 (inactive).
In the case of `COc1cc2c(cc1O)C=[N+](Cc1cc3c(cc1Br)OCO3)CC2`, the z-score in [1] is -0.103; in assay [2], 0.626; in assay [3], -0.958; in [4], 0.343; in assay [5], -0.109; in assay [6], -0.375. Further, the z-score in assay [7] was -0.935 (inactive); in [8], 0.108; in [9], -0.374; in assay [10] it was -0.698 (inactive).
With `O=C1OCC=C[C@H]2OC34C=CCN(Cn5nnc6ccccc65)C(=O)[C@H]3N(CCCCCO)C(=O)[C@@H]4[C@@H]12` (stereo not given in full), the z-score in [1] is -0.382; in assay [2] it was 0.188; in assay [3], -0.609; in assay [4], 0.823; in assay [5], 0.903; in [6], -0.0737. In addition, the z-score in assay [7] is -0.135 (inactive); in [8] it was 0.205; in [9], 0.183; in assay [10] it was -0.301 (inactive).
For `COc1ccc(CCNC(=O)[C@@]2(c3ccc([N+](=O)[O-])cc3)CC(=O)N(CC34CC5CC(CC(C5)C3)C4)[C@@H]2c2ccc(CO)cc2I)cc1`, the z-score in [1] is -0.68; in assay [2], 0.475; in [3], -1.36; in assay [4], -2.44; in [5] it was -3.68; in assay [6] it was 2. Also, the z-score was 0.1 (inactive) in assay [7], -0.973 in [8], -0.571 in assay [9] and -2.16 (inactive) in [10].
